About 260 (1.5%) of roughly 17,000 compounds were called active.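 How the source made its calls: active means spot fluorescence over background with P-value below 7% in all four replicate spots, showing protein binding; inactive means the rest.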 Many of the other results were omitted from the sample, so actives are more common in it than they were.
target: Myc proto-oncogene protein (Homo sapiens) (UniProt P01106); assay: small molecules binding His-tagged c-Myc – biochemical, small molecule microarray, anti-His fluorescence, primary screen (AID 624141)
Sequence (P01106 whole entry, looked up): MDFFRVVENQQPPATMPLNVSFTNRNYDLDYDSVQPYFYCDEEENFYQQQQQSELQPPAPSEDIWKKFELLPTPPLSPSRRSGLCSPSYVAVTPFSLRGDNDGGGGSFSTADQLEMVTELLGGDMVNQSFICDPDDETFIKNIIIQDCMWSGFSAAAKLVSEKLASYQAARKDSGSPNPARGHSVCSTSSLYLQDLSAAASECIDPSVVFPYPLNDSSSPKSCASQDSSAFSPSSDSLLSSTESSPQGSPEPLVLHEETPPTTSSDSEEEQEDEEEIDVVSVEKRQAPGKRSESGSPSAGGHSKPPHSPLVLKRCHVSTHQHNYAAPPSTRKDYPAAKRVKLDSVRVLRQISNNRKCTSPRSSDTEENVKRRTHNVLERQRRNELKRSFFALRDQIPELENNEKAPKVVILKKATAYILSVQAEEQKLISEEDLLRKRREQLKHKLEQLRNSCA

Structure (SMILES) | outcome
C[C@H](CO)N1C[C@H](C)[C@@H](CN(C)C)Oc2c(NC(=O)Nc3ccc(F)cc3)cccc2C1=O | inactive
C[C@H]1CN([C@@H](C)CO)C(=O)CCCn2cc(nn2)CO[C@@H]1CN(C)S(=O)(=O)c1cccs1 | inactive
CNC[C@H]1OCCCC[C@@H](C)Oc2ccc(NC(=O)c3ccccc3)cc2C(=O)N([C@@H](C)CO)C[C@H]1C | inactive
O=C(O)CCC(=O)Nc1ccc(-c2nc3ccccc3o2)cc1 | inactive
CN1CCN(C(=O)C2=C[C@@H](c3ccc(Br)cc3)C[C@@H](OCCCCO)O2)CC1 | inactive
C[C@H]1CN([C@@H](C)CO)C(=O)c2cc(N(C)C)ccc2O[C@@H]1CN(C)C(=O)Nc1ccc2c(c1)OCO2 | inactive
C[C@@H]1CN([C@H](C)CO)C(=O)CCCn2nncc2CO[C@@H]1CN(C)Cc1ccc2c(c1)OCCN2C | inactive
C/C=C(\C)C(=O)O[C@H]1C=CC(=O)O[C@H]1/C=C/[C@H](O)[C@H](C)O | inactive
COc1ccc2ccccc2c1CNCc1ccccn1 | active
C[C@@H]1CN([C@H](C)CO)C(=O)c2cc(N(C)C)ccc2O[C@@H]1CN(C)S(=O)(=O)c1cn(C)cn1 | inactive
COCCOC(=O)N1C(=O)[C@@]2(c3cc(C#CCNC(N)=O)ccc31)[C@H](C(=O)N1CCN(c3ncccn3)CC1)[C@H]1C(=O)O[C@H](c3ccccc3)[C@H](c3ccccc3)N1[C@@H]2c1ccccc1OCCO | inactive
CN(C)CCCSc1ccccc1NC(=O)/C=C/c1ccccc1 | inactive
Cc1noc(C)c1S(=O)(=O)Nc1cccc2c1O[C@@H](CN(C)S(=O)(=O)c1cn(C)cn1)[C@@H](C)CN([C@H](C)CO)C2=O | inactive
O=C(Nc1ccc(Cl)cc1C(=O)NCc1ccco1)c1ccco1 | inactive
COc1ccc(C#Cc2ccc3c(c2)[C@]2(C(=O)N3)[C@H](C(=O)N3CCCCCCC3)[C@H]3C(=O)O[C@H](c4ccccc4)[C@H](c4ccccc4)N3[C@@H]2c2ccc(O)cc2)cc1 | inactive
CC(C)NC(=O)N(C)C[C@@H]1OCCCC[C@H](C)Oc2ccc(NC(=O)Nc3ccccc3)cc2C(=O)N([C@H](C)CO)C[C@@H]1C | inactive
C[C@@H]1CCCCO[C@H](CN(C)C(=O)Nc2ccccc2)[C@H](C)CN([C@H](C)CO)C(=O)c2cc(NC(=O)Nc3ccccc3)ccc2O1 | inactive
O=C(CCCCCCC(=O)NOCc1ccccc1)NO | inactive
COc1ccc(C#Cc2ccc3c(c2)[C@]2(C(=O)N3)[C@H](c3ccccc3OCCO)N3[C@H](c4ccccc4)[C@H](c4ccccc4)OC(=O)[C@H]3[C@@H]2C(=O)N2CCCCCCC2)cc1 | active
Cn1c(OCc2cccnc2)nc2c1c(=O)n(Cc1ccc(Cl)c(Cl)c1)c(=O)n2C | inactive
C[C@@H]1CN([C@H](C)CO)C(=O)c2cc(NS(=O)(=O)c3cn(C)cn3)ccc2O[C@@H](C)CCCCO[C@H]1CN(C)C | inactive
Cc1ccc(C(=O)CSc2nsc3sc(C(=O)c4ccc(C)cc4)c(N)c23)cc1 | inactive
C[C@H]1CN([C@@H](C)CO)C(=O)c2cccc(NC(=O)c3cnccn3)c2O[C@H]1CN(C)S(=O)(=O)c1cn(C)cn1 | inactive
O=C(Nc1cccc(CCc2ccccn2)c1)c1ccc(Cl)cc1 | inactive

Structure (SMILES) | outcome
O=C(CN1CCOCC1)Nc1ccc(S(=O)(=O)N2CCCC2)cc1 | inactive
C[C@H]1CN([C@@H](C)CO)C(=O)c2cc(NC(=O)Cn3cnnn3)ccc2O[C@@H]1CN(C)S(=O)(=O)c1cccs1 | inactive
C[C@@H]1CN([C@@H](C)CO)C(=O)c2cccc(NC(=O)Nc3ccc(F)cc3)c2O[C@@H]1CN(C)Cc1ccc(C(=O)O)cc1 | inactive
C[C@@H]1CN([C@@H](C)CO)C(=O)c2cc(NS(C)(=O)=O)ccc2O[C@@H](C)CCCCO[C@@H]1CN(C)C(=O)c1ccccc1 | inactive
CC(C)C[C@](O)(C(=O)OCc1ccc(O[C@@H]2O[C@H](CO)[C@@H](O)[C@H](O)[C@H]2O)cc1)[C@H](O)C(=O)OCc1ccc(O[C@@H]2O[C@H](CO)[C@@H](O)[C@H](O)[C@H]2O)cc1 | inactive
CC1=COC(O[C@@H]2O[C@H](CO)[C@@H](O)[C@H](O)[C@H]2O)C2C1CC(O)C2CO (some centres not stated) | inactive
COc1cc(/C=C/C(=O)O[C@@H]2O[C@H](CO[C@@H]3O[C@H](CO)[C@@H](O)[C@H](O)[C@H]3O)[C@@H](O)[C@H](O)[C@H]2OC(=O)/C=C/c2cc(OC)c(O)c(OC)c2)cc(OC)c1O | inactive
CC(C)NC(=O)Nc1ccc2c(c1)C(=O)N([C@H](C)CO)C[C@@H](C)[C@@H](CN(C)C(=O)c1ccncc1)OCCCC[C@H](C)O2 | inactive
C[C@@H]1CCCCO[C@H](CN(C)C(=O)CCC(F)(F)F)[C@H](C)CN([C@H](C)CO)C(=O)c2cc(NS(C)(=O)=O)ccc2O1 | inactive
Cc1noc(C)c1NC(=O)N(C)C[C@@H]1Oc2ccc(NC(=O)Nc3ccc4c(c3)OCO4)cc2C(=O)N([C@H](C)CO)C[C@H]1C | inactive
O=[N+]([O-])c1ccc(NCCNS(=O)(=O)c2ccc(Br)cc2)c(C(F)(F)F)c1 | inactive
Cc1nc(SCC(N)=O)c(C(N)=O)c(C)c1C | inactive
C/C=C1/[C@H](O[C@@H]2O[C@H](CO)[C@@H](O)[C@H](O)[C@H]2O)OC=C2C(=O)O[C@@H]3C[C@@H](C(C)CO)[C@H](COC(=O)C[C@H]21)[C@H]3C (some centres not stated) | inactive
C[C@H](CO)N1C[C@H](C)[C@@H](CN(C)C(=O)Nc2ccccc2)Oc2ccc(NC(=O)C3CC3)cc2CC1=O | inactive
O=C1NC(Cc2c[nH]c3ccccc23)C(=O)N2CCCC12 (configuration not stated) | inactive
Cc1cc2c(=O)n(C)c(SCC(=O)c3cc4ccccc4o3)nc2s1 | inactive
C[C@H]1CN([C@@H](C)CO)C(=O)c2cccc(NC(=O)Nc3ccccc3)c2O[C@@H]1CN(C)S(=O)(=O)c1ccc(F)cc1 | inactive
Cc1ccc(Cn2ncc3c(N4CCN(CCOc5ccc(C)cc5)CC4)ncnc32)cc1 | inactive
COc1ccc(NC(=O)N(C)C[C@@H]2OCCCC[C@H](C)Oc3ccc(NC(=O)c4ccccc4)cc3C(=O)N([C@H](C)CO)C[C@H]2C)cc1 | inactive
C[C@@H]1CN([C@H](C)CO)C(=O)c2cc(NC(=O)c3ccncc3)ccc2O[C@@H]1CN(C)C(=O)Nc1ccc(F)cc1 | inactive
C[C@@H]1CN([C@@H](C)CO)C(=O)c2cc(NC(=O)CCCN(C)C)ccc2O[C@@H](C)CCCCO[C@H]1CN(C)Cc1ccc2c(c1)OCO2 | inactive
C[C@@H]1CCCCO[C@H](CN(C)C(=O)Nc2ccccc2)[C@H](C)CN([C@@H](C)CO)C(=O)c2cc(N(C)C)ccc2O1 | inactive
OC1(c2ccc3c(c2)OCO3)OCC2C(c3ccc4c(c3)OCO4)OCC21O (configuration not stated) | inactive

Source: PubChem BioAssay AID624141 (Broad Institute, 2012)
